Records with an inconclusive call do not appear. Activity calls are given as the source filed them. Rule for the calls: active = hit-call score of the fitted dose curve at least 0.9, where 1 is the maximum; inconclusive = response in the unintended direction; inactive = score below 0.9.
target: human Peroxisome Proliferator-activated Receptor delta (PPARd), PPARD (gene 5467) (UniProt Q03181); test: ATG_PPARd_TRANS: Attagene TRANS-FACTORIAL HepG2 Assay for human Peroxisome Proliferator-activated Receptor delta (PPARd) (AID 2283002)
Sequence (Q03181 whole entry, looked up): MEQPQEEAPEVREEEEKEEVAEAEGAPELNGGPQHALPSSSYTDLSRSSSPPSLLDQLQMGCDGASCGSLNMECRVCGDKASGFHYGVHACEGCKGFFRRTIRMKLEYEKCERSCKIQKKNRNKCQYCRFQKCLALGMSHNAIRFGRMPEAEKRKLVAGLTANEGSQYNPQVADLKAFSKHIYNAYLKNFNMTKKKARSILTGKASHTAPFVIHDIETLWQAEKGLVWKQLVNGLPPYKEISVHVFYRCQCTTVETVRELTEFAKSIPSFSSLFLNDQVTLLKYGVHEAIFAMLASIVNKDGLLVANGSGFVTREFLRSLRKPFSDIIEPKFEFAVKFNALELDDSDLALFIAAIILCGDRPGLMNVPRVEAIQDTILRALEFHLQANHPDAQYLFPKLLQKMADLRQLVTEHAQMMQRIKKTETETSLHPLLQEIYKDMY
Description: ATG_TRANS is a cell-based, multiplexed-readout assay that uses HepG2, a human liver cell line, with measurements taken at 24 hours after chemical dosing in a 24-well plate.ATG_PPARd_TRANS is one of 30 assay component(s) measured or calculated from the ATG_TRANS assay. It is designed to make measurements of mRNA induction, a form of inducible reporter, as detected with fluorescence intensity signals by Reverse transcription polymerase chain reaction (RT-PCR) and Capillary electrophoresis technology.Data from the assay component ATG_PPARd_TRANS was analyzed into 1 assay endpoint. This assay endpoint, ATG_PPARd_TRANS, was analyzed in the positive analysis fitting direction relative to DMSO as the negative control and baseline of activity. Using a type of inducible reporter, measures of mRNA for gain-of-signal activity can be used to understand the reporter gene at the transcription factor-level as they relate to the gene PPARD. Furthermore, this assay endpoint can be referred to as a primary readout, because this assay has produced multiple assay endpoints where this one serves a reporter gene function. To generalize the intended target to other relatable targets, this assay endpoint is annotated to the nuclear receptor intended target family, where the subfamily is non-steroidal.
Human liver HepG2 cells are transiently transfected with multiple reporter transcription units (MRTUs) in 6-well plates using FuGene 6 reagent (Roche; 3 ml FuGene/1 mg DNA). The MRTU constructs are regulated by a cis-regulating element (promoter). […] A major difference between the CIS and TRANS system is that in CIS activities of endogenous TFs are measured, whereas the TRANS assay evaluates changes in activities of exogenous, chimeric NR-Gal4 proteins. […] At the end of 24 hour incubation, total RNA was isolated using TriZol reagent (Invitrogen). The isolated RNA is then reverse-transcribed using oligo(dT) primer and Mo-MLV reverse transcriptase (Invitrogen) with DNAse I (Ambion) treatment for 30 min. The one-tenth of the produced cDNA was amplified by PCR using Taq DNA polymerase (Invitrogen) and two reporter sequence-specific primers. The PCR products were fluorescently labeled by primer extension with 6-arboxyfluorescein (6-FAM) 5'-labeled reporter sequence-specific primer (2 min at 95 C, 20 s at 68 C and 10 min at 72 C) and these products were digested with 5U of HpaI (New England Biolabs) for 2h at 37 C. The fragments were purified using Qiaquick PCR columns (Qiagen), analyzed on an ABI 3130xL genetic analyzer (Applied Biosystems) with peak positions identified by using a set of X-rhodamine (ROX)-labeled MapMarker1000 molecular weight standards (BioVentures). The raw capillary electrophoresis data was processed using Attagraph software (Attagene).

| Compound | outcome | AC50 |
| --- | --- | --- |
| CCOC(=O)[C@H](C)O | inactive | – |
| CCOCC(=O)O | inactive | – |
| O=C(C(Cl)Cl)N1CCOC12CCCCC2 | inactive | – |
| CCCCCCOC(=O)C(C)CC (stereo not given) | inactive | – |
| COCCCOCCCOC | inactive | – |
| O=C(O)Cc1c(Cl)ccc(Cl)c1Cl | inactive | – |
| CCCCC(CC)COC(=O)c1ccccc1 (stereo not given) | inactive | – |
| O=c1c2ccccc2nnn1CCl | inactive | – |
| CC(=O)OC1C2(C)CCC(C2)C1(C)C (stereo not given) | inactive | – |
| Cc1cnc(NC(=O)C2=C(O)c3ccccc3S(=O)(=O)N2C)s1 | inactive | – |
| CC=CCO | inactive | – |
| NCCCN1CCN(CCCN)CC1 | inactive | – |
| O=C(Oc1ccccc1)c1ccc2ccccc2c1O | inactive | – |
| O=c1[nH]c(=O)c2[nH]c(=O)[nH]c2[nH]1 | inactive | – |
| CC(=O)OCC(=O)[C@@]12N=C(C)O[C@@H]1C[C@H]1[C@@H]3CCC4=CC(=O)C=C[C@]4(C)[C@H]3[C@@H](O)C[C@@]12C | inactive | – |
| CC/C=C\C/C=C\C/C=C\CCCCCCCC(=O)O | inactive | – |
| CC(C)COC(=O)C=Cc1ccccc1 | inactive | – |
| OCCNCc1ccccc1 | inactive | – |
| CCc1c(C(=O)O)c(=O)cnn1-c1ccc(Cl)cc1 | inactive | – |
| CCN(CCC#N)c1ccc(N=Nc2c(Cl)cc([N+](=O)[O-])cc2Cl)cc1 | inactive | – |

| Compound | outcome | AC50 |
| --- | --- | --- |
| CC(=O)Nc1ccc2c(c1)Cc1cc(NC(C)=O)ccc1-2 | inactive | – |
| CC(C)(c1cc(Br)c(OCCO)c(Br)c1)c1cc(Br)c(OCCO)c(Br)c1 | inactive | – |
| CCCCCC(C)O (stereo not given) | inactive | – |
| C=CC(=O)OCCOC1C2CCC1C1CC=CC12 (stereo not given) | inactive | – |
| CCOC(=O)CC | inactive | – |
| CCCCCCCCCCc1ccccc1 | inactive | – |
| CC(C)CCCCCOC(=O)CCS | inactive | – |
| O=C1c2ccccc2C(=O)C1c1nc2ccccc2c(Br)c1O | inactive | – |
| O=C(Nc1ccccc1)c1ccccc1O | inactive | – |
| CCCCCCCCCCCCCCCC[n+]1ccccc1 | inactive | – |
| COC(=O)c1c(C)cc(O)c(C)c1O | inactive | – |
| O=C1CCCCCCCCCCCCCCCO1 | – | 143 µM (active) |
| C(=CC=Nc1ccccc1)C=CNc1ccccc1 | inactive | – |
| CN(C)c1ccc(C(=N)c2ccc(N(C)C)cc2)cc1 | inactive | – |
| O=C(O)CC(C(=O)O)C(CC(=O)O)C(=O)O (stereo not given) | inactive | – |
| C=CCCCCCCCCC(=O)OCCCC | inactive | – |
| O=S(=O)(O)CC(O)CCl (stereo not given) | inactive | – |
| Nc1ccc(N=Nc2ccccc2)c(N)n1 | inactive | – |
| CCN(Cc1cccc(S(=O)(=O)O)c1)c1ccc(C(=C2C=CC(=[N+](CC)Cc3cccc(S(=O)(=O)[O-])c3)C=C2)c2ccccc2)cc1 | inactive | – |
| C/C=C\C/C=C/CCCCCCCCOC(C)=O | inactive | – |

From PubChem BioAssay (EPA / NIEHS)
